Measured values reported in PubChem BioAssay (NCATS).
Results filed as inconclusive are left out. Entries that show only a call come without a potency. The source made the active and inactive calls. Calls follow the shape of the dose curve; as a rule, active = well fitted cell-killing curve with a large enough effect; inconclusive = small, poorly fitted or top-dose-only effect; inactive = flat fitted curve, though single readings scatter.

Assay: Quantitative highthroughput screen to assess conditional lethalithy of P12 Ichikawa cells grown in Human Plasma-Like Medium with dialyzed fetal bovine serum (HPLM+ds) (AID 1963879); also: nearly all actives have a fitted effect of over 35% in size
Settings: ATP luminescence, 48 h; Potency: viability; series mostly up to 45.8 µM
In short: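 Each medium arm—HPLM with 10% dialyzed FBS, or RPMI1640 with 5 mM glucose and 10% untreated or dialyzed FBS—was screened against an 11-point, 3-fold compound titration for 48 h at 37 °C, with CellTiter-Glo luminescence as endpoint.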
Potency is read from the fitted curve at half-maximal effect.

Question: For `OCCNC1CCCc2c1[nH]c1ccc(-c3ccccc3)cc21` (stereo not drawn), which Potency is on record?
Answer: 20.9 µM (active)

Question: With `COc1cc2nc(N3CCN(C(=O)c4ccco4)CC3)nc(N)c2cc1OC` as the compound, how does the Potency read?
Answer: 16.6 µM (active)

Question: Which Potency does the source give for `c1nc2nc(Nc3ccc(N4CCOCC4)cc3)nc(NC3CCCCC3)c2[nH]1` here?
Answer: 3.32 µM (active)

Question: With `Cn1c(=O)c2c(ncn2CC(O)CO)n(C)c1=O` (stereo not drawn) as the compound, how does the Potency read?
Answer: inactive

Question: Which Potency does the source give for `COc1cc(-c2nn(C3CCC(N4CCN(C(C)=O)CC4)CC3)c3ncnc(N)c23)ccc1NC(=O)c1cc2ccccc2n1C` (stereo not drawn) here?
Answer: inactive

Question: With `O=C(Nc1ccc(OC(F)(F)F)cc1)c1sccc1NCc1ccnc2ccccc12` as the compound, how does the Potency read?
Answer: 0.469 µM (active)

Question: Which Potency does the source give for `C[C@H](NC(=O)C(=O)Nc1ccccc1C(C)(C)C)C(=O)N[C@@H](CC(=O)O)C(=O)COc1c(F)c(F)cc(F)c1F` here?
Answer: 20.9 µM (active)

Question: With `Cc1cn[nH]c1` as the compound, how does the Potency read?
Answer: inactive

Question: For `C[C@]12C=CC(=O)C=C1CC[C@@H]1[C@@H]2C(=O)C[C@@]2(C)[C@H]1CC[C@]2(O)C(=O)CO`, which Potency is on record?
Answer: inactive

Question: With `c1cnc2cc3c(cc2n1)C1CNCC3C1` as the compound, how does the Potency read?
Answer: inactive

Question: For `CCCCCCCCCC(=O)N[C@@H](Cc1c[nH]c2ccccc12)C(=O)N[C@H](CC(N)=O)C(=O)N[C@@H](CC(=O)O)C(=O)N[C@@H]1C(=O)NCC(=O)N[C@@H](CCCN)C(=O)N[C@@H](CC(=O)O)C(=O)N[C@H](C)C(=O)N[C@@H](CC(=O)O)C(=O)NCC(=O)N[C@H](CO)C(=O)N[C@@H]([C@@H](C)CC(=O)O)C(=O)N[C@@H](CC(=O)c2ccccc2N)C(=O)O[C@@H]1C`, which Potency is on record?
Answer: inactive

Question: For `C[C@H](Cc1ccc(O)c(O)c1)[C@@H](C)Cc1ccc(O)c(O)c1`, which Potency is on record?
Answer: 20.9 µM (active)

Question: Which Potency does the source give for `c1ccc(CNc2nc(NCc3ccccc3)c3ccccc3n2)cc1` here?
Answer: inactive

Question: Which Potency does the source give for `NS(=O)(=O)c1ccc(Nc2nc(OCC3CCCCC3)c3[nH]cnc3n2)cc1` here?
Answer: 0.0469 µM (active)

Question: For `O=C(CN1C(=O)C2(CCCC2)NC[C@H]1c1cc(F)cc(F)c1)Nc1ccc2c(c1)C[C@@]1(C2)C(=O)Nc2ncccc21`, which Potency is on record?
Answer: inactive

Question: For `Cc1cccc2c1CC[C@H](CN1CCC(c3c(Cl)cccc3Cl)CC1)C[C@@H]2O`, which Potency is on record?
Answer: inactive

Question: With `O[C@@H](CNC[C@H](O)[C@H]1CCc2cc(F)ccc2O1)[C@@H]1CCc2cc(F)ccc2O1` as the compound, how does the Potency read?
Answer: inactive

Question: With `COc1cc2ncnc(Nc3cccc(Cl)c3)c2cc1OC` as the compound, how does the Potency read?
Answer: 4.69 µM (active)
